Screening results (PubChem BioAssay)
An excerpt weighted towards active compounds, which were near 8.7% of everything screened.
Vaccinia mCherry – inhibitors of vaccinia virus infection (mCherry reporter signal) | 310,000 tested, 0.63% active | Vaccinia virus mCherry reporter infection, fluorescence | Potency, µM (doses to about 36.5 µM), inactives show at the top dose activity change, negative = inhibition, usual class: inhibitors; calls by dose curve; tested in A549 cells; note: nearly all actives have a fitted effect of over 35% in size
AMA1 RON2 block – disrupts binding of P. falciparum AMA1 to RON2; Potency, µM (series often up to 58.2 µM), without a hit: at the top dose activity change, negative = inhibition, usual class: inhibitors; AlphaScreen AMA1-biotinylated RON2 peptide binding; AID 720542; 360,000 tested, 0.2% active;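 note: 0% = vehicle wells and -100% = peptide control; nearly all actives have a fitted effect of over 45% in size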
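AMA1 (3D7) with his tag at 25 nM final met compounds first, then biotinylated RON2 peptide at 25 nM; detection used donor plus acceptor beads, 10 µg/mL apiece, read by AlphaScreen after 30 min at room temperature.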
VACV Venus inh – inhibitors of vaccinia virus (Venus reporter); Vaccinia virus Venus reporter expression, fluorescence; Potency, µM (highest dose often 36.5 µM), without a hit: top-dose activity change, negative = inhibition, most hits filed as inhibitors; 330,000 tested, 0.46% active; calls by dose curve; tested in A549 cells; note: nearly all actives have a fitted effect of over 30% in size
Pf growth 48h – inhibits P. falciparum growth in the first generation, 48 h. P. falciparum luciferase growth in erythrocytes, 48 h. Potency, µM (series often up to 28.7 µM), for inactives: top-dose activity change, negative = inhibition, hits mostly inhibitors. 310,000 tested, 5.9% active
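Parasite viability was followed by luminescence of a genomically integrated firefly luciferase. Cultures held 0.1% parasitemia at 2% hematocrit (final), incubated under 5% CO2 at 37 C.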
Pf growth 96h – inhibits malaria parasite growth, 96 h; P. falciparum luciferase reporter growth, 96 h; Potency, µM (doses to about 28.7 µM), inactives show at the highest dose activity change, negative = inhibition, actives largely listed as inhibitors; AID 504834; 320,000 tested, 6.9% active
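Two-generation exposure (96 h) targets delayed-death phenotype. Reporter parasites carrying integrated firefly luciferase, in red cells at 2% hematocrit and 0.05% parasitemia final, kept at 37 C, 5% CO2; luminescence loss indicates inhibition.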
* marks the source's active call; other numbers are inactive results; i = inactive; ? = inconclusive; . = no result shown; [ ] = remark or other dose. Unless noted, calls come from the whole dose curve; as a rule, active = well fitted curve in the direction sought with a large enough effect; inconclusive = small, poorly fitted or top-dose-only effect, or another doubt; inactive = no such curve, though single readings can be large; an effect the other way counts as inactive or inconclusive. Unless noted, % is set by controls: 0 for no effect and ±100 for the full control effect; potency is the fitted concentration of half-maximal effect.

SMILES	Vaccinia mCherry	AMA1 RON2 block	VACV Venus inh	Pf growth 48h	Pf growth 96h
C=CCC[C@H](Cc1ccc(F)cc1)C(=O)OC[C@@H](Cc1c[nH]c2ccccc12)NC(=O)[C@H](CC=C)CC(=O)N(CCO)Cc1ccccc1	?	-16.3%	10µM*	.	.
Oc1cc(Cc2ccccc2)cnc1CN1CCOCC1	.	7.5%	-5.6%	2.94µM*	?
COc1ccc(Nc2nnc(SC(C(=O)Nc3ccc(OC)c(Cl)c3)c3ccccc3)s2)cc1 (stereo not drawn)	-24.4%	-17.4%	-23.8%	?	9.28µM*
COc1cc2ccccc2cc1C(=O)N1CCc2ccccc21	-20.9%	-2.8%	-28.8%	9.28µM*	?
O=C(Nc1ccc(Cc2ccc(NC(=O)N3CCOCC3)cc2)cc1)N1CCOCC1	.	1.9%	.	?	4.15µM*
COc1ccccc1N1CCN(c2nc(CNC(=O)c3ccc4c(c3)OCO4)nc3ccccc23)CC1	i	.	-13.6%	.	.
COc1cccc(CNC(=O)CSC2=Nc3ccccc3C3=NC(C(C)C)C(=O)N23)c1 (stereo not drawn)	-14.6%	.	-17.7%	.	.
COc1ccc(CN2CCCC(CNC(=O)c3ccc(F)cc3)C2)c(F)c1 (stereo not drawn)	-0.4%	7.0%	-8.8%	-24.6%	1.85µM*
CCOc1ccc(Nc2nc3c(c(=O)[nH]2)CCCC3)cc1	.	7.9%	.	2.33µM*	234.8%
COc1cccc(/C=N/Nc2ncnc3c2ncn3Cc2ccccc2)c1O	3.16µM*	22.9%	?	1.85µM*	2.33µM*
O=C(O)c1ccccc1NS(=O)(=O)c1ccc2ccccc2c1	4.2%	?	3.8%	6.7%	17.1%
CCOc1ccc(NC(=O)C2CCC(CNc3c(N4CCCCC4)c(=O)c3=O)CC2)cc1 (stereo not drawn)	-2.8%	-3.7%	-6.5%	6.57µM*	5.86µM*
CC(=O)Nc1ccc(NC(=O)CN(c2ccc([N+](=O)[O-])cc2)S(=O)(=O)c2ccccc2)cc1	-10.2%	-6.3%	-9.9%	22.2%	2.94µM*
N#Cc1ccc(-c2ccccc2)nc1Sc1ccc(F)cc1	.	-0.7%	.	?	-44.9%
O=C(C[N+]1(CC(O)c2ccccc2)CCOCC1)c1ccccc1 (stereo not drawn)	-0.8%	.	-8.8%	.	.
FC(F)(F)c1ccccc1-c1nc(N2CCNCC2)c2ccccc2n1	-13.3%	.	-8.3%	.	.
CCCOc1ccc(CNC(=O)CCCn2nc(C)c3sc4ccccc4c3c2=O)cc1	-8.4%	.	-20.9%	.	.
Cc1ccc(C)c(N2CCN(C(=O)c3cc(S(=O)(=O)N4CCC(C)CC4)cn3C)CC2)c1	i	.	-28.7%	.	.
COc1ccccc1CN(CC(=O)NCc1ccc2c(c1)OCO2)C(=O)c1ccc2c(c1)OCCO2	-26.9%	0.0%	-18.1%	-23.2%	9.28µM*
C/C(=N\NC(=O)COc1ccccc1-c1ccccc1)c1ccccn1	?	56.1%	?	2.08µM*	?
OC1(C#CCN2CCCC2)c2ccccc2-c2ccccc21	i	10.7%	-9.9%	11.7µM*	?
CCc1ccccc1NC(=O)CC1NCCNC1=O (stereo not drawn)	-10.7%	.	-9.5%	.	.
COc1ccc(-c2ncncc2-c2csc(C)n2)c(O)c1OC	-9.0%	-3.1%	-4.2%	7.9%	.
Cn1c(=O)c2c(SCC(=O)NC3CCCC3)nc(CC(C)(C)C)nc2n(C)c1=O	.	-11.8%	.	?	13.1µM*
Cc1ccc(NC(=O)Cn2c(O)c(N=NC(N)=S)c3ccccc32)cc1	?	37.8%	0.282µM*	-14.3%	70.4%
SMILES	Vaccinia mCherry	AMA1 RON2 block	VACV Venus inh	Pf growth 48h	Pf growth 96h
C=CCCC(=O)Nc1nc(C)c(-c2csc(Nc3ccccc3OC)n2)s1	?	7.2%	?	9.28µM*	16.5µM*
CC1(C)CC(=O)C2=C(C1)NC1=C(C(=O)c3ccccc31)C2c1ccccc1 (stereo not drawn)	-21.0%	-29.4%	?	13.1µM*	?
O=C(CCCCCBr)N1CCC(CC2CC(c3cccc(Br)c3)=NO2)(C(=O)NCC2CCCCC2)CC1 (stereo not drawn)	i	-13.2%	?	?	5.22µM*
CCOc1ccc(Cl)cc1S(=O)(=O)N1CCN(c2ccc(F)cc2)CC1	-16.4%	-12.0%	-19.3%	11.7µM*	.
COc1ccc(NC(=O)Cn2ccn(-c3ccc(C)c(C)c3)c(=O)c2=O)cc1Cl	-6.1%	.	-11.0%	.	.
COc1ccc(C(C(=O)NC2CCCCC2)N(Cc2cccs2)C(=O)Cc2c[nH]c3ccccc23)cc1OC (stereo not drawn)	.	19.0%	.	9.28µM*	?
CCc1ccc(/C=C2\SC(=S)N(CCCC(=O)Nc3ccccc3C(=O)O)C2=O)cc1	.	0.0%	.	-3.3%	16.5µM*
COc1ccc(OC)c(CCNC(=O)CCc2cn(Cc3cc(C)ccc3C)c3ccccc23)c1	-13.2%	.	-16.2%	.	.
CCN(CC)C(=O)c1cc(C(C)(C)C)c(O)c(C(C)(C)C)c1	-21.1%	3.4%	-14.9%	?	10.4µM*
CCOc1ccc(N(C(C)C(=O)NCCSc2ccc(Cl)cc2)S(C)(=O)=O)cc1 (stereo not drawn)	-23.9%	.	-26.3%	.	.
CCOc1cc(/C=N/n2cnnc2)ccc1OC(=O)c1cccc([N+](=O)[O-])c1	-25.6%	-0.8%	-15.5%	21.8%	3.29µM*
N#Cc1c(/N=C/c2ccccc2)oc(-c2ccccc2)c1-c1ccccc1	-14.3%	-9.6%	3.6%	?	-17.6%
Cc1ccc(OCCSc2nc3ccccc3n2CC(=O)N2CCOCC2)cc1C	-11.3%	.	-4.5%	.	.
CCOCCCn1c(C)nc2c(c1=O)c1nc3ccccc3nc1n2-c1ccc(C)cc1	.	16.6%	.	0.0%	?
CCCc1[nH]nc2c1C(c1ccc(OCCN3CCOCC3)c(OCC)c1)C(C#N)=C(N)O2 (stereo not drawn)	-4.6%	?	-6.2%	0.4%	15.5%
CC(C)c1ccc2c(c1)C1(NN=C(c3ccccc3)S1)C(=O)N2 (stereo not drawn)	.	?	?	3.29µM*	?
Cc1ccc2oc(=O)n(CCNC(=O)Nc3ccc(C)c(F)c3)c2c1	-6.8%	.	-2.1%	.	.
CN(C)c1ccc(/C=C/c2cc[n+](C)c3ccc4ccccc4c23)cc1	36.7%	.	?	.	.
N#Cc1ccc(C(=O)Nc2cc(S(=O)(=O)N3CCOCC3)ccc2N2CCCC2)cc1	-13.1%	10.5%[11.6 µM]	-28.6%	.	.
O=C(COc1cccc(F)c1)Nc1nc(-c2ccccn2)cs1	11.2µM*	55.6%	?	.	.
CCOc1ccc(-c2c(C)nn3c(C)c(C(=O)NCC(C)c4ccccc4)cnc23)cc1OCC (stereo not drawn)	?	.	-27.4%	.	.
COc1ccc(C2NC(=O)NC(C)=C2C(=O)OC2CCC(C)CC2)cc1 (stereo not drawn)	.	-9.8%	.	4.3%	?
